A short description of the test: small molecules boosting NK-mediated OVCAR3 lysis – imaging, primary NK cells, calcein-AM imaging, primary screen (AID 1508625).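 Further: compound given to NK cells 16 h before adding targets at 1.5 to 1 ratio.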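 On z-score: more negative robust z means stronger NK killing of tumor cells.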 The note with it: OVCAR3 lysis by primary NK cells, at 5 µM; z-score: measured here: robust Z-score, single-point normalisation.

For `Cc1cc(=O)oc2ccc(Oc3ccc(C#N)cc3[N+](=O)[O-])cc12`, the corrected activity, negative = more killing was -0.59% and the z-score was -0.183.
In the case of `CCOC(=O)c1ccc(NC(=O)C(=O)N2CCCC2)cc1`, the corrected activity, negative = more killing is -5.89% and the z-score is -2.55.
As to `COc1ccc(CNC(=O)CSc2nc3cc(C(F)(F)F)ccc3s2)cc1`, the corrected activity, negative = more killing is -4.55% and the z-score is -2.53.
The corresponding values for `COc1cc(C=C2C=C(c3ccc(C)cc3)OC2=O)cc(OC)c1OC` are -0.351% and -0.181.
Turning to `COc1ccc(OC(C)C(=O)Nc2ccc(Br)cc2)cc1` (stereo unspecified), the corrected activity, negative = more killing is -7.07% and the z-score was -2.19.
For the compound `Cc1cccc(C)c1OCCCCCCN1CCOCC1`, the corrected activity, negative = more killing was -1.15% and the z-score was -0.473.
As to `CC1C(=O)NN=C1C(=O)NN=Cc1cccnc1` (stereo unspecified), the corrected activity, negative = more killing is -3.57% and the z-score was -1.56.
The corresponding values for `CC(C(=O)O)N1C(=O)C2C3CCC(C3)C2C1=O` (stereo unspecified) are 1.01% and 0.359.
In the case of `COc1ccc(-c2cc(C(=O)NN=Cc3ccncc3)[nH]n2)cc1`, the corrected activity, negative = more killing was 2.36% and the z-score is 1.03.
On to `CCCCCCCNC(=O)c1ccc2c(c1)ncn2-c1cccc(F)c1`, for which the corrected activity, negative = more killing is -3.62% and the z-score is -0.976.
`COc1ccc(N2CCN(C(=O)c3ccc4ccccc4n3)CC2)cc1`: the corrected activity, negative = more killing was -1.53% and the z-score is -0.85.
For `Cc1ccc(C(=O)Oc2cccc(C(=S)N3CCOCC3)c2)cc1`, in that order: 1.48% and 0.458.
Turning to `COc1ccccc1NC(=O)c1ccccc1NC(=O)c1ccc(F)cc1`, the corrected activity, negative = more killing is -2.61% and the z-score is -1.45.
Turning to `CC(C)CCNC(=O)c1c[nH]c2ccc(S(=O)(=O)N3CC(C)CC(C)C3)cc2c1=O` (stereo unspecified), the corrected activity, negative = more killing is -3.33% and the z-score was -1.21.
Take `CC(C)=NNC(=O)C(=O)Nc1cccc(Cl)c1`: the corrected activity, negative = more killing was -3.01% and the z-score is -1.56.
For `O=C(CCn1c(SCc2ccccc2Cl)nc2cc3c(cc2c1=O)OCO3)N1CCN(c2ccccc2)CC1`, the corrected activity, negative = more killing is -5.52% and the z-score was -1.46.
The corresponding values for `OC(CN1CCN(C2c3ccccc3-c3ccccc32)CC1)Cn1c2ccccc2c2ccccc21` (stereo unspecified) are -8.62% and -1.82.
With `CC(=O)N1CCc2[nH]c3ccccc3c2C1`, the corrected activity, negative = more killing is -1.79% and the z-score is -0.676.
With `CCOc1ccc2nc(SCC(=O)Nc3ccccc3Oc3ccccc3)sc2c1`, the corrected activity, negative = more killing was -3.99% and the z-score was -1.24.
For `COc1cc(OC)c(CNc2ccc(F)cc2C)cc1Br`, the corrected activity, negative = more killing was -7.05% and the z-score was -2.24.
As for `COCCCNC(=O)C1c2ccccc2C(=O)N(C)C1c1cccs1` (stereo unspecified), the corrected activity, negative = more killing was -4.54% and the z-score is -1.13.
Take `O=C(CCCCCn1c(=S)[nH]c2cc3c(cc2c1=O)OCO3)N1CCN(c2ccc(Cl)cc2)CC1`: the corrected activity, negative = more killing was -2.25% and the z-score was -0.597.
With `O=C(c1ccncc1)N1CCN(CC2CC=CCC2)CC1` (stereo unspecified), the corrected activity, negative = more killing is -3.11% and the z-score was -1.39.
For `CCCCOc1ccc(C(=O)N2CCN(C(=O)N(C)C)CC2)cc1`, in that order: -0.23% and -0.128.
For `CCc1cc(=O)oc2c(C)c(OCC(=O)c3cccc(OC)c3)ccc12`, in that order: -4.48% and -1.67.
On to `COc1ccc(Nc2ccncc2[N+](=O)[O-])cc1`, for which the corrected activity, negative = more killing is -5.75% and the z-score was -3.2.
Consider `CCOc1ccccc1NC(=O)CC1Sc2ccc(C(F)(F)F)cc2NC1=O` (stereo unspecified), for which the corrected activity, negative = more killing is -3.99% and the z-score is -2.14.
With `CC(C)(C)C1CCC(=O)C(C2(O)C(=O)Nc3ccc(Br)cc32)C1` (stereo unspecified), the corrected activity, negative = more killing was -3.34% and the z-score was -0.998.
For `Cc1ccc(S(=O)(=O)NCc2cc(-c3nn(C)c(=O)c4ccccc34)ccc2C)cc1`, in that order: -2.25% and -0.924.
Regarding `CC(C)C(CC(=O)O)NS(=O)(=O)c1ccc(F)cc1` (stereo unspecified), the corrected activity, negative = more killing was -3.43% and the z-score is -0.924.
As for `CCCn1cnc2sc(C(=O)Nc3ccc(Oc4ccc5c(c4)C(=O)N(c4ccc6c(c4)OCO6)C5=O)cc3)c(C)c2c1=O`, the corrected activity, negative = more killing was -4.94% and the z-score is -1.8.
As to `COc1ccc(C2Nc3ccccc3NC3=C2C(=O)CC(c2ccco2)C3)cc1` (stereo unspecified), the corrected activity, negative = more killing is -2.08% and the z-score is -0.853.
With `CCN1CCN(C(=O)c2oc3ccc(S(=O)(=O)N4CCCCCC4)cc3c2C)CC1`, the corrected activity, negative = more killing was -6.41% and the z-score was -1.6.
Consider `COCCNC(=O)c1cc2cc3ccc(Cl)cc3nc2o1`, for which the corrected activity, negative = more killing is -3.66% and the z-score was -0.897.
`Cc1cccc(C(=O)N2N=C(C(F)(F)F)CC2(O)C(C)(C)C)c1` (stereo unspecified): the corrected activity, negative = more killing is -2.49% and the z-score was -0.95.
As for `O=C1CCC(=O)N1c1ccc(NCc2ccc(Cl)cc2)c([N+](=O)[O-])c1`, the corrected activity, negative = more killing is -4.48% and the z-score is -1.63.
`CC(C)(C)c1ccc(C(=O)CC2(O)C(=O)Nc3ccc(Cl)cc32)cc1` (stereo unspecified): the corrected activity, negative = more killing is -2.41% and the z-score is -0.898.
As for `CC1=C(C)CC(C(=O)Nc2ccc(S(=O)(=O)N3CCOCC3)cc2)C(C(=O)O)C1` (stereo unspecified), the corrected activity, negative = more killing is -10.2% and the z-score is -3.17.
For `C(=Cc1ccccc1)CN1CCN(C2c3ccccc3-c3ccccc32)CC1`, the corrected activity, negative = more killing was -0.148% and the z-score is -0.0313.
The corresponding values for `COc1ccc(OC)c(C2Nc3ccccc3NC3=C2C(=O)CC(C)(C)C3)c1` (stereo unspecified) are -5.96% and -1.85.
In the case of `c1ccc(-c2nnc3n2C2(CCCCC2)Cc2ccccc2-3)cc1`, the corrected activity, negative = more killing was 0.806% and the z-score is 0.417.
In the case of `COCCNCCCSc1ccc(Cl)cc1`, the corrected activity, negative = more killing is -1.98% and the z-score was -0.737.
The corresponding values for `O=C(CCCn1c(=S)[nH]c2cc3c(cc2c1=O)OCO3)NC1CC1` are -7.46% and -1.98.
